About 83,000 compounds went through this panel and 20% of them were active in at least one assay; those are over-represented in the sample as a whole.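 Values shown are percent growth following 48 h exposure of cells in 96-well plates to a single concentration of compound; below 10 was considered active.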 The source made the active and inactive calls.

This experiment has as its system COLO 205 colon. The experiment is described as follows: NCI-60 one-dose screen, 48 h (100 = growth as untreated, 0 = no growth, -100 = all killed). As to conditions: 10 µM unless noted. How it is done:
Cells are grown in 96 well plates and exposed to the test compound for 48 hours. Compounds are tested at a single concentration, which is 10^-5 M for most compounds. The reported endpoint is percent growth (GI% or GIPRCNT), where numbers from 0 - 100% represent growth inhibition, and numbers from -100% - 0 represent cell death. For example, a value of 40 represents 60% growth inhibition. A value of 0 means no net growth occurred over the course of the experiment. A value of -40 indicates 40% of cells at the beginning of the experiment died by the end of the experiment. A value of -100 means all cells are dead at the end of the experiment.
NCI-60 Human Tumor Cell Lines Screen was performed using the standard one-dose NCI protocol, which is described in more detail at https://dtp.cancer.gov/discovery_development/nci-60/default.htm.
Compounds with GIPRCNT values below 10 were considered active. Activity score was based on GIPRCNT using the following formula: […]
Score is 0 for GIPRCNT values of 100 or above, 50 for GIPRCNT values of 0, and 100 for GIPRCNT values of -100.
For `COc1cc(/C=C2\CN(S(=O)(=O)c3ccc(C)cc3)C/C(=C\c3cc(CN4CCCCC4)c(O)c(OC)c3)C2=O)cc(CN2CCCCC2)c1O`, the growth is -90.2% (active).
For the compound `Cc1nc2sc(C(=O)Nc3ccc(Cl)cc3)c(N)c2cc1C(O)c1ccccc1` (stereo not given), the growth was 29.6% (inactive).
The figure for `CC/C(Cc1ccccc1)=C(\c1ccc(OCCN2CCCCCC2)cc1)c1ccc(OC(=O)NCc2ccccc2)cc1` is -24.2% (active); for `CCSC1=CC(=O)c2ccccc2C1=O` it is 96.9% (inactive); for `CCN(CC)c1ccc(/C=C\c2cc(C)c3cc(C)ccc3n2)cc1` it is 50% (inactive).
For the compound `Cc1ccc(C(=O)c2ccc(CC(=O)N/N=C/c3ccc(O)cc3O)n2C)cc1`, the growth was 41.8% (inactive).
For `O=C(Nc1nc(C(=O)N2CCN(C(c3ccccc3)c3ccccc3)CC2)cs1)c1ccc(NC2CCCCC2)c([N+](=O)[O-])c1`, the growth was 103% (inactive).
The figure for `COc1ccc2[nH]cc(-c3nc(-c4cn(C)c5ccncc45)cs3)c2c1` is 96.2% (inactive); for `COc1ccc(C2=NN(C(=O)c3cc(OC)c(OC)c(OC)c3)C(c3ccc(N(C)C)cc3)C2)cc1` (stereo not given) it is 5.9% (active); for `CC(C)[C@@]12C[C@@H](OC(=O)COC(=O)c3ccccc3)[C@@](C)(O1)[C@@H]1CC[C@@H](C)[C@H]1[C@@H]2OC(=O)/C=C/c1ccccc1` it is 108% (inactive).
On to `O=C(CN1C(=O)/C(=C/c2ccco2)SC1=S)NCCc1c[nH]c2ccc(F)cc12`, for which the growth was 115% (inactive).
`O=C(CBr)CN1C(=O)c2ccccc2C1=O`: the growth was 101% (inactive).
`N#Cc1c(NC(=O)c2cccs2)[n+]([O-])c2ccc(Cl)cc2[n+]1[O-]`: the growth was 113% (inactive).
`COc1cc(C(=O)/C=C/c2c(-c3cccs3)nc3ccccn23)cc(OC)c1OC`: the growth is 2.79% (active).
Take `CCN(CC)S(=O)(=O)c1ccc(S(=O)(=O)N2CCC[C@@H](C(=O)N3CCN(C(=O)OC(C)(C)C)CC3)C2)cc1`: the growth is 108% (inactive).
For `CC[C@H](CC[C@@H](C)[C@H]1CC[C@H]2[C@@H]3CC[C@@H]4CC(=O)/C(=C\c5ccncc5)C[C@]4(C)[C@H]3CC[C@]12C)C(C)C`, the growth was 107% (inactive).
As to `Cn1ncc2ccc(-c3nc(-c4ccccc4)[nH]c3-c3n[nH]c(=O)n3C3CC3)cc21`, the growth was 109% (inactive).
The same measure for `Cc1cc(C)c(-c2c(O)c(Br)c(-c3c(C)cc(C)c(Br)c3C)c(O)c2Br)c(C)c1Br`: -67.2% (active); for `O=C(N=Nc1c(O)[nH]c2ccccc12)Nc1ccc(Cl)cc1`: 99.5% (inactive).
The figure for `O=C(/C=C/C12c3ccccc3C(c3ccccc31)C1C(=O)NC(=O)C12)c1ccccn1` (stereo not given) is -50.5% (active); for `CCN1CCN(CC(=O)Nc2nc3ccc(NCc4ccc(Br)cc4)cc3s2)CC1` it is -48.9% (active); for `Cc1cc(N2CCCCC2)nc(N2CCN(CC(=O)Nc3ccc4c(ccn4Cc4ccccc4)c3)CC2)n1` it is 48.2% (inactive).
The figure for `C#CCOc1ccc2ncnc(Nc3cccc(NC(=O)CCl)c3)c2c1` is 96.7% (inactive); for `COC(=O)/C(CCC=C(C)C)=C1\[C@@H](OC(C)=O)C[C@@]2(C)[C@H]1CC(=O)[C@H]1[C@@]3(C)CCC(N4CCCC4)[C@@H](C)[C@@H]3CC[C@@]12C` (stereo not given in full) it is 106% (inactive).
Regarding `O=C(NCc1ccccc1O)c1cccc2ccccc12`, the growth was 106% (inactive).
`CNCc1cccc2c1OCCOCCN(C)C(=O)CN(C)S(=O)(=O)c1ccc(cc1)-c1cnc(N)c(n1)C(=O)N2`: the growth is 19.9% (inactive).
Regarding `NC(=O)c1ccc(NC(=O)c2oc3ccccc3c2-c2cnn(-c3ccccc3)c2)cc1`, the growth is 19.9% [50 µM] (inactive).
The same measure for `C/C(=N\O)C(=O)NCCCCCC(=O)Nc1ccccc1`: 108% (inactive); for `Cc1c2cc[nH]c(=O)c2c(C)c2c1[nH]c1ccc(OC(=O)c3ccccc3)cc12`: 30.4% (inactive); for `CC1=C(C(=O)n2c3ccccc3c3ccccc32)C(c2cccc([N+](=O)[O-])c2)C(C(=O)n2c3ccccc3c3ccccc32)=C(C)N1`: 108% (inactive).
On to `FC(F)(F)c1[nH]ncc1-c1nc2c(N3CCCCC3)cc3[nH]ncc3c2c2c1CCCC2`, for which the growth was -33.7% (active).
The same measure for `COC(=O)C1=C(C)NC(C)=C(C(=O)OCC(C)C)C1c1ccccc1[N+](=O)[O-]` (stereo not given): 91.1% (inactive); for `COc1ccc(/C(C)=C(\c2ccc(OCCN3CCCCCC3)cc2)c2ccc(OC(=O)c3ccccc3)cc2)cc1`: 12.4% (inactive); for `CCCCCCCCn1ccc2cc(NC(=O)Cn3cc(CN4CCC(C)CC4)nn3)ccc21`: -74.4% (active).
The figure for `N=C(N)c1ccc(-c2ccc(-c3ccc(F)cc3)s2)s1` is -80.6% (active).
The figure for `O=C1/C(=C/c2ccccc2)CN(C(=O)c2cccnc2)C/C1=C\c1ccccc1` is -29.5% (active).
In the case of `Cc1c2ccccc2nc2c1ccc1cccnc12`, the growth was 50.8% (inactive).
On to `N#Cc1c(-c2cccc([N+](=O)[O-])c2)cc(-c2ccc(Nc3nc(Nc4ccc(F)cc4)nc(Nc4ccc(F)cc4)n3)cc2)nc1N`, for which the growth is 117% (inactive).
For `CCCCC(=O)Nc1ncc(Cc2ccccc2Cl)s1`, the growth is 37% (inactive).
With `Nc1ccc([N+](=O)[O-])cc1N=C/C=C/c1ccccc1`, the growth was 65.5% (inactive).

Source of the values: PubChem BioAssay (NCI).
